Test results as given in PubChem BioAssay (NCATS).
Inconclusive results are not listed. Values without a mark were called inactive. Activity calls are given as the source filed them. Calls come from the whole dose curve; as a rule, active = well fitted inhibition curve with a large enough effect; inconclusive = small, poorly fitted or top-dose-only effect; inactive = flat fitted curve, though single readings scatter. Residues, ends and D or L forms follow the SMILES beside them.

assay: BET inhibitor-based combinations targeting novel dependencies in MECOM-rearranged (r) AML: AML-194 cell line (AID 2202237; note: nearly all actives have a fitted effect of over 40% in size;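 for viability (% of control): plate controls were vehicle wells for no effect and wells without cells for full effect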); details: AML-194 (MECOM-r AML) viability, CellTiter-Glo, 48 h; series mostly up to 46 µM
Procedure, shortened: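 AML cell lines seeded at 500 cells/well, treated with 11-point dose curves for 48 h. Viability by CellTiter-Glo luminescence, normalised to DMSO and empty wells; activity expressed as AUC and per-cell-line Z-transformed AUC.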
Potency is the fitted concentration of half-maximal effect.

SMILES	Potency	viability (% of control)
Cc1c(-c2ccc(-c3ccccc3F)cc2)nc2ccc(F)cc2c1C(=O)O	0.662 µM (active)	–
N[C@@H](CCC(=O)O)C(=O)N[C@@H](Cc1c[nH]c2ccccc12)C(=O)O (H-Glu-Trp-OH)	inactive	–
CCCCN(CCCC)CCC(O)c1cc2c(Cl)cc(Cl)cc2c2cc(C(F)(F)F)ccc12 (stereo not drawn)	29.5 µM (active)	–
CCn1c(=O)c(-c2ccc(-c3cncc(C)n3)cc2Cl)cc2cnc(NCCC3CCN(C)CC3)nc21	–	89.1% [at 5.12 µM]
C[C@@H](O)[C@@H](C)Oc1nc(Nc2ccc(S(=N)(=O)C3CC3)cc2)ncc1C(F)(F)F (stereo partly drawn)	16.6 µM (active)	–
Cc1[nH]c(/C=C2\C(=O)Nc3ccc(S(=O)(=O)Cc4c(Cl)cccc4Cl)cc32)c(C)c1C(=O)N1CCC[C@@H]1CN1CCCC1	9.34 µM (active)	–
Cc1ccc(-c2nc(N)nc3c2nnn3Cc2cccc(CO[C@H]3CCOC3)n2)o1	inactive	–
Cc1c(-c2c(-c3ccc(F)o3)sc3ncnc(O[C@@H](Cc4ccccc4OCc4ccnn4CC(F)(F)F)C(=O)O)c23)ccc(OCCN2CCN(C)CC2)c1Cl	4.68 µM (active)	–
COc1cc(C(=O)NC(N)=Nc2ccc(C)c(NC(=O)c3ccc(-c4ccccc4)cc3)c2)cc(OC)c1OC	23.5 µM (active)	–
Fc1cccc(-n2cnc3c(NCc4nc5c(F)c(F)ccc5[nH]4)nc(N4CCOCC4)nc32)c1	0.372 µM (active)	–
Cc1ccc(Nc2cc(N[C@@H]3CCCC[C@@H]3N)nnc2C(N)=O)nc1C	20.9 µM (active)	–
CCNC(=O)Nc1ccc(Oc2ncnc(N)c2/C=N/OC)cc1Cl	23.5 µM (active)	–
O=c1oc2c(C3OCCCO3)c(O)ccc2c2c1CNCC2	inactive	–
COC(=O)[C@H](CCCN=C(N)N)NS(=O)(=O)c1ccc(C)cc1	inactive	–
CNC(=O)c1ccc(N2C(=S)N(c3ccc(C#N)c(C(F)(F)F)c3)C(=O)C2(C)C)cc1F	inactive	–
CN(C)CCOc1ccc(-c2nc(-c3ccc4c(c3)CC/C4=N\O)c(-c3ccncc3)[nH]2)cc1	20.9 µM (active)	–
Cc1ccc(F)c(NC(=O)Nc2ccc(-c3cccc4[nH]nc(N)c34)cc2)c1	16.6 µM (active)	–

SMILES	Potency	viability (% of control)
COc1ccc2[nH]c(C(=O)N3CCC(CC(C)(C)O)CC3)cc2c1	inactive	–
COc1ccc(Cl)cc1-c1cc(=O)[nH]c(=S)n1CC(N)=O	inactive	–
CCC(=O)N1CCOc2c(cc(-c3cc(OC)cc(OC)c3)cc2C(=O)N[C@H]2CCCN(C)C2)C1	18.6 µM (active)	–
Clc1ccc(C(Cn2ccnc2)OCc2ccsc2Cl)c(Cl)c1 (stereo not drawn)	23.5 µM (active)	–
CONC(=O)Nc1ccc(-c2sc3c(c2CN(C)C)c(=O)n(-c2ccc(OC)nn2)c(=O)n3Cc2c(F)cccc2F)cc1	inactive	–
Nc1ncccc1-c1nc2ccc(-c3ccccc3)nc2n1-c1ccc(C2(N)CCC2)cc1	29.5 µM (active)	–
COc1c(Nc2ncc(Cl)c(N[C@H]3[C@H](C(N)=O)[C@@H]4C=C[C@@H]3C4)n2)ccc2c1CCC(N1CCOCC1)CC2 (stereo partly drawn)	inactive	–
COc1cc(NS(C)(=O)=O)ccc1Nc1c2ccccc2nc2ccccc12	0.742 µM (active)	–
Cc1ccc([C@@H]2O[C@H](CO)[C@@H](O)[C@H](O)[C@H]2O)cc1Cc1ccc(-c2ccc(F)cc2)s1	inactive	–
O=C(/C=C/c1ccc(Cl)cc1)N1CCC2(CC1)CN(Cc1ccc(Cl)c(Cl)c1)C(=O)O2	inactive	–
C[C@H]1CN(C2COC2)CCN1c1ccc(Nc2cc(-c3ccnc(N4CCn5c(cc6c5CC(C)(C)C6)C4=O)c3CO)cn(C)c2=O)nc1	inactive	–
O=C(Nc1cccc(Nc2ncc(Br)c(NCCc3cnc[nH]3)n2)c1)N1CCCC1	5.9 µM (active)	–
CCOC(=O)[C@H](CCc1ccccc1)N[C@H]1CCc2ccccc2N(CC(=O)O)C1=O	inactive	–
CCN(CC)CCNc1ccc(C)c2sc3ccccc3c(=O)c12	16.6 µM (active)	–
CC1=C2C[C@H]3[C@@H](CC[C@@H]4C[C@H](NS(C)(=O)=O)CC[C@@]43C)[C@@H]2CC[C@@]2(C1)O[C@@H]1C[C@H](C)CN[C@H]1[C@H]2C	23.5 µM (active)	–
C=CCNC1=C2C[C@@H](C)C[C@H](OC)[C@H](O)[C@@H](C)/C=C(\C)[C@H](OC(N)=O)[C@@H](OC)/C=C\C=C(/C)C(=O)NC(=CC1=O)C2=O	16.6 µM (active)	–
